VDR inhibitor – inhibitors of human vitamin D receptor; Potency, µM, for inactives: max response, negative = inhibition, hits mostly inhibitors; P11473; VDR-SRC2-3 peptide fluorescence polarization, 2 h; hit rate 0.93% among 400,000; note: % is set by controls: 0 for no effect and ±100 for the full control effect
Target sequence (P11473 whole entry, looked up): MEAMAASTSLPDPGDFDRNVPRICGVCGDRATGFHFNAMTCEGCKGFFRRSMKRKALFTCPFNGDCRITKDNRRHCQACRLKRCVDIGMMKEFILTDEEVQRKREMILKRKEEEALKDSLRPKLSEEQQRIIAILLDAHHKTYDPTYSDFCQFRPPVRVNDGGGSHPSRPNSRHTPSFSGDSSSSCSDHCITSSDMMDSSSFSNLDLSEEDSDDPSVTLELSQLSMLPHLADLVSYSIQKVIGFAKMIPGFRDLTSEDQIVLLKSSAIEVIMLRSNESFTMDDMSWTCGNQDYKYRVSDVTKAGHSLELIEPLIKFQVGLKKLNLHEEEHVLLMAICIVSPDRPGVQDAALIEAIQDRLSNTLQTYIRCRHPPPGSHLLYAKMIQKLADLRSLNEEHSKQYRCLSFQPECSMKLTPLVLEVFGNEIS
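After 23 nl compound addition and a short centrifugation, plates sat for 2 hours at ambient temperature; polarization of fluorescence then indicated loss of VDR binding to peptide SRC2-3.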
Sfp PPTase inh – inhibitors of Bacillus subtilis Sfp phosphopantetheinyl transferase; Biochemical Sfp PPTase activity, qHTS; Q9F4F7; hit rate 3.5% among 310,000; Potency, µM, inactives show largest response in the series, negative = inhibition, usual class: inhibitors; AID 1490;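 note: the enzyme is Sfp with the accession as filed and its product quenches rhodamine fluorescence; 0% = enzyme reaction without inhibitor and -100% = no enzyme wells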
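After 15 min at room temperature with compound, 15 nM Sfp received 5 uM rhodamine-CoA plus 12.5 uM BHQ-2-ybbR (50 mM Hepes pH 7.6, 10 mM MgCl2). Rate came from the fluorescence difference over 30 min, ex 525/em 598 nm.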
Glioma ERSR ind – ER stress response induction in glioma | AID 602332 | Potency, µM, inactives show at the highest dose activation, usual class: activators | hit rate 0.02% among 420,000 | U87-MG GRP78 promoter luciferase reporter, 16 h; note: series mostly up to about 76 µM; % of control where 0% means no effect; nearly all actives have a fitted effect of over 35% in size
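Stably transfected U87-MG glioma cells carrying a GRP78-based luciferase sensor; 16 h compound incubation. Luminescence end-point read 10 min after Bright-Glo addition at room temperature.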
ALOX12 inh – ALOX12 (human) lipoxygenase inhibition; P18054; purified 12hLO, xylenol orange hydroperoxide absorbance; Potency, µM (top dose mostly 108 µM), without a hit: at the highest dose activity change, negative = inhibition, most hits filed as inhibitors; hit rate 1.1% among 580,000; AID 1671190; note: % is set by controls: 0 for no effect and ±100 for the full control effect
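Purified human 12hLO at 150 nM in 25 mM Hepes, 0.01% Triton X-100, pH 7.0, preincubated 15 min at room temperature with compound. Reaction started with 40 uM arachidonic acid, 30 min at room temperature. Hydroperoxide measured by Fe-xylenol orange, 573/405 nm absorbance ratio.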
G9a block – blocks human histone lysine methyltransferase G9a; AID 504332; Potency, µM (series often up to 102 µM), inactives show at the highest dose activity, negative = inhibition, hits mostly inhibitors; hit rate 8.8% among 350,000; Q96KQ7; G9a H3K9 monomethylation, AlphaScreen, 2 h; note: % is set by controls: 0 for no effect and ±100 for the full control effect; nearly all actives have a fitted effect of over 75% in size
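Methyltransferase reactions run at room temperature for 2 h (20 nM enzyme, 500 nM biotin-H3K9 peptide, 20 uM SAM) after a 15 min compound preincubation; product detected by AlphaScreen beads and anti-H3K9me1 antibody.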
* marks the source's active call; other numbers are inactive results; ? = inconclusive; . = not tested or not shown; [ ] = dose if it differs, or a comment. Many of the other results were omitted from the sample, so hits are more common in it than they were. Calls come from the whole dose curve; as a rule, active = well fitted curve in the direction sought with a large enough effect; inconclusive = small, poorly fitted or top-dose-only effect, or another doubt; inactive = no such curve, though single readings can be large; an effect the other way counts as inactive or inconclusive. Potency is the fitted concentration of half-maximal effect.

SMILES	VDR inhibitor	Sfp PPTase inh	Glioma ERSR ind	ALOX12 inh	G9a block
CCNC(=O)N[C@H]1C[C@@H](Cc2cc(COc3ccccc3)on2)C1(C)C	.	.	.	5%[176 µM]	.
CC1=C(c2ccccc2)[N+](=O)C2(CCCCC2)N1[O-]	12%	8%	5%	4%	50µM*
O=C1CCCC(O)=C1Sc1cc(Cl)c(Cl)cc1Cl	-26%	.	-2%	40µM*	.
O=C(Nc1cccc2ncccc12)c1ccc2ccccc2c1	.	.	.	11µM*	.
CC(Nc1ccc(S(=O)(=O)N2CCN(C)CC2)cc1[N+](=O)[O-])c1ccccc1 (configuration not stated)	-8%	.	-2%	?	40µM*
COc1cccc(OCC(O)CN2CCN(c3ccccn3)CC2)c1 (configuration not stated)	-20%	-4%	-4%	-28%	45µM*
NC1=CC(=O)CC1	.	.	.	13%	.
CC(C(=O)O)C(=O)O	4%	.	0%	-8%	10µM*
CCc1ccc(/C=N/O)cc1	.	.	.	-28%	.
Nc1csnc1C(=O)O	4%	-3%	-6%	0%	32µM*
N#C/C(=C\c1ccc(OC(=O)c2ccccn2)cc1)C(N)=O	-25%	50µM*	0%	23%	7.1µM*
O=C(c1cccs1)c1coc2ccc(O)c(CN(CCO)CCO)c12	-4%	-4%	4%	-35%	40µM*
CCN(CCCNC(=O)CNC(=O)c1nn(-c2ccc(OC)c(OC)c2)c(=O)c2ccccc12)c1ccccc1	2%	6%	-4%	-22%	?
COC(=O)C1=C(C)NC(=O)/C1=C\c1ccc2c(c1)OCO2	-4%	4%	4%	-15%	.
CC(/C=N/NC(=O)c1nnn(-c2nonc2N)c1CN(C)C)=C\c1ccco1	6%	?	0%	-21%	79µM*
Cn1cc(S(=O)(=O)N2CCCC(C(=O)Nc3nn(Cc4ccccc4Cl)cc3Cl)C2)cn1 (configuration not stated)	.	.	.	36%	.
CCc1ccc(NC(=O)NCCN2CCN(c3ccc(OC)cc3)CC2)cc1	6%	2%	0%	0%	10µM*
O=C(O)c1ccc(COc2ccc3c4c(c(=O)oc3c2)CCC4)o1	13%	-19%	-14%	-1%	40µM*
COc1ccc(CN(C)C(=O)c2cc(=O)[nH]c3ccccc23)c(OC)c1	.	.	.	53%	.
COc1ccc(CN2CCC(C(=O)c3ccc(Cl)cc3)CC2)cc1	17%	17%	0%	1%	20%
O=c1c2c3c(sc2n(CCN2CCOCC2)c(=O)n1Cc1ccco1)CCCCC3	28%	45µM*	-6%	-8%	-32%
COc1cc(CNn2c(C)n[nH]c2=S)cc(Cl)c1OCc1ccc(F)cc1	-8%	-26%	-4%	?	?
Cc1ccc(NC(=O)NC2OC(=O)c3ccccc32)cc1 (configuration not stated)	7%	.	-2%	-8%	.
O=C(/C=C/c1ccccc1Br)c1ccc(O)c(CCCl)c1	.	.	.	13µM*	.
O=C(O)c1cc(NCc2ccc(OCc3ccccc3)cc2)ccc1N1CCOCC1	.	.	.	17%	.
SMILES	VDR inhibitor	Sfp PPTase inh	Glioma ERSR ind	ALOX12 inh	G9a block
Cc1cccc(NC(=O)c2cccc3c2-c2ccccc2C3=O)n1	-5%	11%	-5%	2%	?
COCCCn1c2nc3ccccc3nc2c2c(=O)n(Cc3ccc(Cl)cc3)cnc21	-4%	?	1%	0%	-13%[59 µM]
S=c1nccc(-c2ccc3c(c2)CCO3)[nH]1	?	-24%	-7%	1%	40µM*
CNc1oc(-c2ccc(F)cc2)nc1S(=O)(=O)c1ccccc1	1%	15%	0%	-26%	45µM*
CCn1c(C)[n+](CCCS(=O)(=O)[O-])c2cc(Cl)c(Cl)cc21	-12%	-5%	-1%	32%	?
Cn1c(=O)[nH]c(=O)c2c1nc(SCC(=O)Nc1ccccc1)n2CCCc1ccccc1	.	.	.	-9%	.
Cc1ccc(CN2C(=O)C[C@@H](NS(=O)(=O)c3ccc4ccccc4c3)C/C=C\C2c2ccc(C)cc2)cc1 (some centres not stated)	?	-19%	-3%	.	6.3µM*
CCOc1cccc(CNc2ccc(O)cc2)c1OCc1ccc(Cl)cc1	?	45µM*	-4%	?	14µM*
O=C(CCS(=O)(=O)c1ccccc1)N(CCCN1CCOCC1)c1nc2ccc(F)cc2s1	-14%	.	-11%	-23%	22µM*
CCc1cc2c(=O)n(Cc3ccco3)c(SCC(=O)NC3CCS(=O)(=O)C3)nc2s1 (configuration not stated)	-12%	32µM*	-2%	?	50µM*
CCOc1ccccc1NC(=O)CCNS(=O)(=O)c1ccc(NC(C)=O)cc1	6%	13%	-5%	20%	19%
COc1ccc(C=O)cc1COc1cc(C)cc(C)c1	.	.	.	5%	.
CCN(CC)C(=O)Oc1ccc2cc(-c3ccccc3)c(=O)oc2c1	.	.	.	13%	.
Cc1ccc(S(=O)(=O)N2CCN(C3CCN(Cc4ccccn4)C3=O)CC2)c(C)c1 (configuration not stated)	.	.	.	38%	.
COc1ccc(O[C@H]2C=C[C@@H](c3ccccc3)O[C@@H]2CO/N=C(\C)CCN2CCCCc3nc(C)c(C)cc32)cc1	.	-11%	-6%	-5%	40µM*
COc1ccc(N(C(=O)c2ccco2)C(C(=O)NC2CCCC2)c2cccs2)cc1OC (configuration not stated)	7%	40µM*	-6%	-2%	?
NC(=O)COC(=O)c1cc(-c2ccco2)nc2ccccc12	-8%	-29%	?	28µM*	16µM*
C/C(=N\NC(=S)NC1CCCCC1)c1ccccc1	-14%	17%	3%	25µM*	18%[59 µM]
Cc1ccc(C2CC(C(F)(F)F)n3ncc(C(=O)NCc4ccco4)c3N2)cc1 (configuration not stated)	4%	15%	-1%	?	45µM*
COc1ccc(Nc2ncnc3sccc23)cc1	2%	-9%	5%	?	45µM*
COc1ccc(Nc2nc(N3CCN(c4ccccc4OC)CC3)nc3c2cnn3C)cc1	.	.	.	16%	.
O=C(CCc1nnc2ccc(NCc3ccco3)nn12)Nc1ccc2c(c1)OCO2	.	.	.	-24%	.
COc1ccc(-c2nc3cc(NC(=O)COc4ccc(C)cc4)ccc3o2)cc1	.	.	.	15%	.
O=C(Nc1ccc(-c2nnn(CC(=O)N3CCN(C(=O)c4ccco4)CC3)n2)cc1)c1ccc(F)cc1	13%	6%	-1%	?	56µM*
COc1ccc2nc(NNC(=O)c3cc(=O)c4ccccc4o3)sc2c1	32µM*	13µM*	0%	?	8.9µM*
CCn1c(-c2cccnc2)n[nH]c1=S	10%	89µM*	4%	-16%	27%[0.501 µM]
Cc1cccc(C(=O)NC(=S)Nc2ccc(S(=O)(=O)N3CCN(C)CC3)cc2)c1	-5%	-23%	-3%	?	?
